CYP2C9 inhib: inhibitors of human CYP2C9 | inhibition, % at 5 µM | hit rate 20% among 96,000 | CYP2C9 Supersomes, luciferin-H conversion, luminescence | P11712;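 active = blocking of liver enzyme CYP2C9 beyond about 50% at 5 µM, limit read from the data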
Target sequence (P11712 whole entry, looked up): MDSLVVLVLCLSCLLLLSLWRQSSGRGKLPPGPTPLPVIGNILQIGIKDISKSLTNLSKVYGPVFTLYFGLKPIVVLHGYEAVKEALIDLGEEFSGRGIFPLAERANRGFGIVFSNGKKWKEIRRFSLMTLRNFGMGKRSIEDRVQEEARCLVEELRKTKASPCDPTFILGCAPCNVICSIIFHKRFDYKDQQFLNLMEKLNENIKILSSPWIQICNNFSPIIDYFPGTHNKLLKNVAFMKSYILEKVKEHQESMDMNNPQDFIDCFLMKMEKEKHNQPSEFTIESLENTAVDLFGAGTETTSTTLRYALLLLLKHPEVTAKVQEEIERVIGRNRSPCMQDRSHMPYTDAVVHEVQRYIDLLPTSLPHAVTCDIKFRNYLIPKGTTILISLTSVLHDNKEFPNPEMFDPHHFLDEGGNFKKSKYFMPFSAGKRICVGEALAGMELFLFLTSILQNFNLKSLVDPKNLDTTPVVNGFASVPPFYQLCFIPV
CYP2C19 inh: blocks human cytochrome P450 2C19 | inhibition, % at 5 µM | P33261 | CYP2C19 Supersomes, luciferin-H EGE luminescence, 30 min | AID 778 | hit rate 21% among 96,000;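 active = CYP2C19 inhibition above a set limit at 5 µM in the primary screen, cut at about 50% in these data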;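 also: plate controls were negative control wells for no effect and 2.5 mM tranylcypromine positive control for full effect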
DAT uptake mod: modulates human dopamine transporter uptake under cocaine; Q01959; LLC-PK1 hDAT cells, [14C]-dopamine uptake with cocaine IC80; actives deviate in either direction; B-score at 10 µM; hit rate 1.3% among 110,000;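 active = Z score or B-score, a plate-position-corrected score, falls beyond the plate's 99.7% confidence bounds, in either direction; inactive = both scores lie inside the 99.7% bounds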;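 also: scored against the spread of the other compound wells on the same plate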
D1 allo mod: allosteric modulators of human D1 dopamine receptor | hit rate 5.9% among 58,000 | P21728 | B-score at 10 µM | HEK293 D1, CRE-luciferase, dopamine EC30 potentiation; actives deviate in either direction;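 active = luminescence count or its row- and column-corrected plate score outside the 99.7% band of the plate's sample wells, on either side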
CYP2C19 activ: increases human CYP2C19 enzyme activity; 96,000 tested, under 10 active; activation factor at 5 µM; recombinant CYP2C19, luciferin-H EGE luminescence; hits give high values; 0 = fully inhibited enzyme, 1 = untreated enzyme; P33261; AID 1025;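 active = activation factor of at least 2 at 5 µM in the primary screen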;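 also: 0 = wells with 2.5 mM tranylcypromine and 1 = vehicle-only wells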
CYP2C9 activ: activators of human CYP2C9; P11712; recombinant CYP2C9, luciferin-H conversion, luminescence; hits give high values; factor 1 = untreated enzyme, 0 = blocked; AID 1024; activation factor at 5 µM; hit rate 1.4% among 96,000;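 active = activation factor of 2 or more for CYP2C9 at a 5 µM dose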;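 also: 0 = sulfaphenazole-blocked wells and 1 = vehicle-only wells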
Numbers without * were called inactive. Rows were chosen to be rich in hits. Some 28% of all compounds tested hit in one or more screens of this group.

For CN(C(=O)c1ccc(=O)[nH]c1)C1(C(=O)NC2CCCCC2)CCCCC1 the results were CYP2C9 inhib -8, CYP2C19 inh -11, DAT uptake mod -0.016, D1 allo mod 0.69, CYP2C19 activ 1.1 and CYP2C9 activ 1.1.
Cc1ccc(C(=O)N/C(=C\c2cccs2)C(=O)NCCc2c[nH]c3ccccc23)cc1C was read as CYP2C9 inhib 35, CYP2C19 inh 21, DAT uptake mod 0.76, CYP2C19 activ 0.8 and CYP2C9 activ 0.7.
`Cc1cc(N2CCOCC2)nc(SCC(=O)c2ccccc2)n1` gave CYP2C9 inhib 45, CYP2C19 inh 56*, DAT uptake mod -0.21, D1 allo mod 1.8, CYP2C19 activ 0.4 and CYP2C9 activ 0.6.
For Cc1cc(Cl)ccc1OCCCC(=O)N1CCOCC1 the results were CYP2C9 inhib -79, CYP2C19 inh 98*, DAT uptake mod -0.25, D1 allo mod 1.6, CYP2C19 activ 0 and CYP2C9 activ 1.8.
Screening c1cn(CCCNc2ncnc3sc4c(c23)CCC4)cn1 returned CYP2C9 inhib 97*, CYP2C19 inh 100*, DAT uptake mod 0.75, D1 allo mod 2.7, CYP2C19 activ 0 and CYP2C9 activ 0.
Cc1c(Cl)cccc1N1CC(C(=O)Nc2nccs2)CC1=O (stereo not drawn) was read as CYP2C9 inhib -14, CYP2C19 inh 38, DAT uptake mod 1.7, D1 allo mod 0.36, CYP2C19 activ 0.6 and CYP2C9 activ 1.1.
O=C1c2ccccc2C(=O)N1CCC(=O)N1CCc2ccccc21 was read as D1 allo mod 0.31.
S=C(Nc1ccc(N2CCOCC2)cc1)Nc1ccc2nc(-c3ccco3)c(-c3ccco3)nc2c1 was read as CYP2C9 inhib 28, CYP2C19 inh 30, CYP2C19 activ 0.7 and CYP2C9 activ 0.7.
Screening CC1Cc2nc(SCC(=O)Nc3ccc4c(c3)OCCO4)n(C)c(=O)c2S1 (stereo not drawn) returned CYP2C9 inhib 52*, CYP2C19 inh 6, DAT uptake mod 1.1, D1 allo mod 1.5, CYP2C19 activ 0.9 and CYP2C9 activ 0.5.
Screening CN(CCCC(=O)Nc1ccncc1)S(=O)(=O)c1ccc(Cl)cc1 returned CYP2C9 inhib 99*, CYP2C19 inh 98*, DAT uptake mod 2.2, D1 allo mod -1.4, CYP2C19 activ 0 and CYP2C9 activ 0.
Cc1cc(C(=O)CN2C(=O)NC3(CCCCC3)C2=O)c(C)n1Cc1ccc2c(c1)OCO2 was read as CYP2C9 inhib 25, CYP2C19 inh 15, DAT uptake mod 1.2, CYP2C19 activ 0.9 and CYP2C9 activ 0.8.
COc1ccccc1OCc1nc(Cc2ccc(Cl)cc2)no1 was read as CYP2C9 inhib -33, CYP2C19 inh 94*, DAT uptake mod -0.27, D1 allo mod -0.39, CYP2C19 activ 0.1 and CYP2C9 activ 1.3.
Screening CC(=O)Nc1ccc(S(=O)(=O)N2CCN(Cc3ccccn3)CC2)cc1 returned CYP2C9 inhib 23, CYP2C19 inh 10, DAT uptake mod -1.1, CYP2C19 activ 0.9 and CYP2C9 activ 0.8.
COC(=O)c1ccc(CSc2nc3c(cnn3-c3ccc(C)cc3)c(=O)[nH]2)o1 was read as DAT uptake mod 0.085 and D1 allo mod 2.5.
`C=CCn1c(N)cc(=O)nc1SCC(=O)NC(C)c1ccccc1` (stereo not drawn) gave CYP2C9 inhib -16, CYP2C19 inh 52*, DAT uptake mod -0.84, D1 allo mod -0.98, CYP2C19 activ 0.5 and CYP2C9 activ 1.2.
Screening Cn1c(=NC(=O)CCl)sc2ccccc21 returned CYP2C9 inhib -20, CYP2C19 inh -4, DAT uptake mod -0.39, CYP2C19 activ 1 and CYP2C9 activ 1.2.
Screening Cc1cc(C(=O)CC#N)c(C)n1-c1ccc(OC(F)F)cc1 returned CYP2C9 inhib 79*, CYP2C19 inh 91*, DAT uptake mod -0.46, CYP2C19 activ 0.1 and CYP2C9 activ 0.2.
For O=C(NC1CCCC1)C(c1ccccc1)N(C(=O)c1ccco1)C1CCCC1 (stereo not drawn) the results were DAT uptake mod -0.0089.
`COc1cccc(NC(=O)Cn2c(=O)oc3ccccc32)c1` gave CYP2C9 inhib 38, CYP2C19 inh 68*, DAT uptake mod -1.7, D1 allo mod -1.1, CYP2C19 activ 0.3 and CYP2C9 activ 0.6.
O=C(CCCOc1ccc(Cl)cc1Cl)N1CCc2ccccc2C1 was read as DAT uptake mod 1.4.
For CC1(C)C(C#N)=C(N)OC2=C1C(=O)CCC2 the results were CYP2C9 inhib 40, CYP2C19 inh 68*, DAT uptake mod -0.26, D1 allo mod -0.31, CYP2C19 activ 0.3 and CYP2C9 activ 0.6.
For CCOC(=O)Nc1ccc(=O)n(Cc2c(Cl)cccc2Cl)c1 the results were CYP2C9 inhib 53*, CYP2C19 inh 23, DAT uptake mod 0.68, CYP2C19 activ 0.8 and CYP2C9 activ 0.5.
c1cncc(-c2nc(-c3ccco3)cs2)c1 was read as CYP2C9 inhib 0, CYP2C19 inh 28, DAT uptake mod -0.0029, D1 allo mod 1.1, CYP2C19 activ 0.7 and CYP2C9 activ 1.
For CCOC(=O)CN1C(=O)N[C@@H](CCc2ccccc2)[C@H](C(=O)OC)[C@H]1C the results were DAT uptake mod 0.32.
For COc1ccc(S(=O)(=O)N2CCSC2c2ccc(N)cc2)cc1 (stereo not drawn) the results were CYP2C9 inhib 36, CYP2C19 inh 97*, DAT uptake mod 0.035, D1 allo mod -1.2, CYP2C19 activ 0 and CYP2C9 activ 0.6.
Screening Cc1cc(C)nc(N2CCCC(C(=O)NC3CCCC3)C2)n1 (stereo not drawn) returned CYP2C9 inhib 21, CYP2C19 inh 58*, DAT uptake mod 0.16, D1 allo mod 0.38, CYP2C19 activ 0.4 and CYP2C9 activ 0.8.
COc1cc2c3c(c1)C1(C(=O)N3C(C)(C)C=C2C)C(C#N)=C(N)Oc2cc(O)ccc21 (stereo not drawn) was read as CYP2C9 inhib 89*, CYP2C19 inh 51*, DAT uptake mod 0.21, D1 allo mod 0.37, CYP2C19 activ 0.5 and CYP2C9 activ 0.1.
For CC(CCc1ccccc1)NC(=O)C1CCCN(c2nnc(-n3cccc3)s2)C1 (stereo not drawn) the results were DAT uptake mod -0.69 and D1 allo mod -0.54.
`Cc1sc(-c2ccccn2)nc1OC(=O)c1ccc(Cl)cc1` gave CYP2C9 inhib -3, CYP2C19 inh -10, DAT uptake mod -0.08, CYP2C19 activ 1.1 and CYP2C9 activ 1.
Screening COc1ccc(NC(=O)CN(C)S(=O)(=O)c2ccccc2)cc1 returned CYP2C9 inhib 55*, CYP2C19 inh 62*, DAT uptake mod 0.21, CYP2C19 activ 0.4 and CYP2C9 activ 0.5.

Screening data: PubChem, several laboratories
